Results taken from PubChem BioAssay (NCATS).
Inconclusive results are not listed. Calls of active or inactive are those of the source. Calls follow the shape of the dose curve; as a rule, active = well fitted inhibition curve with a large enough effect; inconclusive = small, poorly fitted or top-dose-only effect; inactive = flat fitted curve, though single readings scatter.

How the values were obtained:
[1] = qHTS profiling for inhibitors of Plasmodium falciparum proliferation (AID 504749);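 also: 0% = DMSO vehicle and full inhibition = artemisinin control; nearly all actives have a fitted effect of over 60% in size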; details: P. falciparum in erythrocytes, SYBR Green DNA, 72 h, at 28.7 µM (top of the series)
Method in brief: (§1)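 Each compound contacts P. falciparum-infected red blood cells for 72 h at 37 C; lysis buffer (Tris, EDTA, saponin, Triton X, SYBR Green I) is added and fluorescence measured next morning; values normalized to controls.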

[2] = tested on: 3D7; test: as above; details: P. falciparum in erythrocytes, SYBR Green DNA, 72 h; series mostly up to 28.7 µM
Method in brief: as §1

[3] = tested on: 7G8; test: as above; details: P. falciparum in erythrocytes, SYBR Green DNA, 72 h; series mostly up to 28.7 µM
Method in brief: as §1

[4] = tested on: AA1029; test: as above; details: P. falciparum in erythrocytes, SYBR Green DNA, 72 h; series mostly up to 28.7 µM
Method in brief: as §1

[5] = tested on: AS120; test: as above; details: P. falciparum in erythrocytes, SYBR Green DNA, 72 h; series mostly up to 28.7 µM
Method in brief: as §1

[6] = tested on: ATS189; test: as above; details: P. falciparum in erythrocytes, SYBR Green DNA, 72 h; series mostly up to 28.7 µM
Method in brief: as §1

[7] = tested on: ATS95; test: as above; details: P. falciparum in erythrocytes, SYBR Green DNA, 72 h; series mostly up to 28.7 µM
Method in brief: as §1

[8] = tested on: C2A; test: as above; details: P. falciparum in erythrocytes, SYBR Green DNA, 72 h; series mostly up to 28.7 µM
Method in brief: as §1

[9] = tested on: CP185; test: as above; details: P. falciparum in erythrocytes, SYBR Green DNA, 72 h; series mostly up to 28.7 µM
Method in brief: as §1

[10] = tested on: CP191; test: as above; details: P. falciparum in erythrocytes, SYBR Green DNA, 72 h; series mostly up to 28.7 µM
Method in brief: as §1

[11] = tested on: CP192; test: as above; details: P. falciparum in erythrocytes, SYBR Green DNA, 72 h; series mostly up to 28.7 µM
Method in brief: as §1

[12] = tested on: CP194; test: as above; details: P. falciparum in erythrocytes, SYBR Green DNA, 72 h; series mostly up to 28.7 µM
Method in brief: as §1

[13] = tested on: CP201; test: as above; details: P. falciparum in erythrocytes, SYBR Green DNA, 72 h; series mostly up to 28.7 µM
Method in brief: as §1

[14] = tested on: CP203; test: as above; details: P. falciparum in erythrocytes, SYBR Green DNA, 72 h; series mostly up to 28.7 µM
Method in brief: as §1

[15] = tested on: CP211; test: as above; details: P. falciparum in erythrocytes, SYBR Green DNA, 72 h; series mostly up to 28.7 µM
Method in brief: as §1

[16] = tested on: CP215; test: as above; details: P. falciparum in erythrocytes, SYBR Green DNA, 72 h; series mostly up to 28.7 µM
Method in brief: as §1

[17] = tested on: CP217; test: as above; details: P. falciparum in erythrocytes, SYBR Green DNA, 72 h; series mostly up to 28.7 µM
Method in brief: as §1

[18] = tested on: CP237; test: as above; details: P. falciparum in erythrocytes, SYBR Green DNA, 72 h; series mostly up to 28.7 µM
Method in brief: as §1

[19] = tested on: CP238; test: as above; details: P. falciparum in erythrocytes, SYBR Green DNA, 72 h; series mostly up to 28.7 µM
Method in brief: as §1

[20] = tested on: CP247; test: as above; details: P. falciparum in erythrocytes, SYBR Green DNA, 72 h; series mostly up to 28.7 µM
Method in brief: as §1

NCC1CCC(C(=O)Oc2ccc(CCC(=O)O)cc2)CC1 (stereo not given)
inactive: activity, negative = inhibition ([1]; parasite line A) -0.969% | activity, negative = inhibition ([1]; parasite line B) 4.31% | Potency [2] | Potency [3] | Potency [4] | Potency [5] | Potency [6] | Potency [7] | Potency [8] | Potency [9] | outcome [10] | outcome [11] | outcome [12] | outcome [13] | Potency [14] | outcome [15] | Potency [16] | outcome [17] | Potency [18] | Potency [19] | Potency [20]

COc1cc(O)cc(O)c1
inactive: activity, negative = inhibition ([1]; parasite line A) 4.63% | activity, negative = inhibition ([1]; parasite line B) -8.81% | Potency [2] | Potency [3] | Potency [4] | Potency [5] | Potency [6] | Potency [7] | Potency [8] | Potency [9] | outcome [10] | outcome [11] | outcome [12] | outcome [13] | outcome [15] | Potency [16] | outcome [17] | Potency [18] | Potency [19] | Potency [20]

OC[C@@H](O)[C@@H](O)[C@H](O)[C@H](O)CO
inactive: activity, negative = inhibition ([1]; parasite line A) 7.85% | activity, negative = inhibition ([1]; parasite line B) 7.16% | Potency [2] | Potency [3] | Potency [4] | Potency [5] | Potency [6] | Potency [7] | Potency [8] | Potency [9] | outcome [10] | outcome [11] | outcome [12] | outcome [13] | outcome [15] | Potency [16] | outcome [17] | Potency [18] | Potency [19] | Potency [20]

CC1CC(OC(=O)c2ccccc2O)CC(C)(C)C1 (stereo not given)
inactive: activity, negative = inhibition ([1]; parasite line A) -5.75% | activity, negative = inhibition ([1]; parasite line B) 14.6% | Potency [2] | Potency [3] | Potency [4] | Potency [5] | Potency [6] | Potency [7] | Potency [8] | Potency [9] | outcome [10] | outcome [11] | outcome [12] | outcome [13] | outcome [15] | Potency [16] | outcome [17] | Potency [18] | Potency [19] | Potency [20]

Cc1ncc(CO)c(CN)c1O
inactive: activity, negative = inhibition ([1]; parasite line A) 7.32% | activity, negative = inhibition ([1]; parasite line B) 18.3% | Potency [2] | Potency [3] | Potency [4] | Potency [5] | Potency [6] | Potency [7] | Potency [8] | Potency [9] | outcome [10] | outcome [11] | outcome [12] | outcome [13] | Potency [14] | outcome [15] | outcome [17] | Potency [18] | Potency [19] | Potency [20]

O=C(CN1CCNCC1)NC1CCCCC1
inactive: activity, negative = inhibition ([1]; parasite line A) 3.68% | activity, negative = inhibition ([1]; parasite line B) 4.23% | Potency [2] | Potency [3] | Potency [4] | Potency [5] | Potency [6] | Potency [7] | Potency [8] | Potency [9] | outcome [10] | outcome [11] | outcome [12] | outcome [13] | outcome [15] | Potency [16] | outcome [17] | Potency [18] | Potency [19] | Potency [20]

CC(C)CCCC(C)CCCC(C)CCCCC(C)CCCC(C)CCCC(C)C (stereo not given)
inactive: activity, negative = inhibition ([1]; parasite line A) -0.284% | activity, negative = inhibition ([1]; parasite line B) 17.5% | Potency [2] | Potency [3] | Potency [4] | Potency [5] | Potency [6] | Potency [8] | Potency [9] | outcome [10] | outcome [11] | outcome [12] | outcome [13] | Potency [14] | outcome [15] | Potency [16] | outcome [17] | Potency [18] | Potency [19] | Potency [20]

Cc1ccsc1C(=CCCN1CCC[C@@H](C(=O)O)C1)c1sccc1C
inactive: activity, negative = inhibition ([1]; parasite line A) 0.673% | activity, negative = inhibition ([1]; parasite line B) 3.18% | Potency [2] | Potency [3] | Potency [4] | Potency [5] | Potency [6] | Potency [7] | Potency [8] | Potency [9] | outcome [10] | outcome [11] | outcome [12] | outcome [13] | outcome [15] | Potency [16] | outcome [17] | Potency [18] | Potency [19] | Potency [20]

CCCCOC(=O)c1ccc(N)cc1
inactive: activity, negative = inhibition ([1]; parasite line A) 5.58% | activity, negative = inhibition ([1]; parasite line B) 10.8% | Potency [2] | Potency [3] | Potency [4] | Potency [5] | Potency [6] | Potency [7] | Potency [8] | Potency [9] | outcome [10] | outcome [11] | outcome [12] | outcome [13] | outcome [15] | Potency [16] | outcome [17] | Potency [18] | Potency [19] | Potency [20]

CCCNC(C)(C)COC(=O)c1ccccc1
inactive: activity, negative = inhibition ([1]; parasite line A) -2.07% | activity, negative = inhibition ([1]; parasite line B) 9.96% | Potency [2] | Potency [3] | Potency [4] | Potency [5] | Potency [6] | Potency [7] | Potency [8] | Potency [9] | outcome [10] | outcome [11] | outcome [12] | outcome [13] | outcome [15] | Potency [16] | outcome [17] | Potency [19] | Potency [20]

CN1CCN(C(=O)C2CCCCC2)CC1
inactive: activity, negative = inhibition ([1]; parasite line A) 0.439% | activity, negative = inhibition ([1]; parasite line B) -13.4% | Potency [2] | Potency [3] | Potency [4] | Potency [5] | Potency [6] | Potency [7] | Potency [8] | Potency [9] | outcome [10] | outcome [11] | outcome [12] | outcome [13] | outcome [15] | Potency [16] | outcome [17] | Potency [18] | Potency [19] | Potency [20]

CC(=O)Nc1ccc(C(=O)O)cc1
inactive: activity, negative = inhibition ([1]; parasite line A) 7.84% | activity, negative = inhibition ([1]; parasite line B) 3.26% | Potency [2] | Potency [3] | Potency [4] | Potency [5] | Potency [6] | Potency [7] | Potency [8] | Potency [9] | outcome [10] | outcome [11] | outcome [12] | outcome [13] | outcome [15] | Potency [16] | outcome [17] | Potency [18] | Potency [19] | Potency [20]

CC(C)CCOC(=O)c1ccc(N(C)C)cc1
inactive: activity, negative = inhibition ([1]; parasite line A) 18.9% | activity, negative = inhibition ([1]; parasite line B) 14.8% | Potency [2] | Potency [3] | Potency [4] | Potency [5] | Potency [6] | Potency [7] | Potency [8] | Potency [9] | outcome [10] | outcome [11] | outcome [12] | outcome [13] | outcome [15] | Potency [16] | outcome [17] | Potency [18] | Potency [19] | Potency [20]
